IL-1B inflam inh – inflammasome signaling inhibition, IL-1 beta readout; activity change, % at 57.5 µM; 4.7% of 360,000 active; THP-1 LPS/ATP IL-1B secretion, AlphaLISA, 16 h; stronger effect = lower value; in the data active means activity change below about -50%; inconclusive means mostly about -30% to -49%
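THP-1 cells pretreated 1 hr with compounds (up to 57.5 uM final), then stimulated with LPS (250 ng/mL final) plus ATP (1.25 mM final); secreted IL-1B measured by AlphaLISA after 16 hr, decreased signal indicating inhibition.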
ELG1 repair inh – inhibitors of ELG1-dependent DNA repair in HEK293T cells; HEK293T ELG1-luciferase reporter, luminescence, 16 h; DNA damage induced by 5-fluorouridine; Potency, µM (titrated, usually from 46.1 µM), without a hit: at the highest dose activity change, negative = inhibition, actives largely listed as inhibitors; 2.3% of 330,000 active; AID 504467; further: potency means the concentration at half of the fitted maximal effect; nearly all actives have a fitted effect of over 55% in size
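In this reporter screen, reduction of luminescence relative to DMSO vehicle indicated activity. Compounds and 5-fluorouridine were added together to 2,000 cells per well, incubated for 16 hr at 37 °C, then developed with ONE-Glo.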
DT40 TDP1 CPT – DT40-hTDP1 cell growth loss with CPT | chicken DT40 Tdp1-/-;hTDP1 cells + 20 nM CPT, ATP luminescence, 48 h | Potency, µM (highest dose often 46.2 µM), for the others: top-dose activity change, negative = growth inhibition, actives largely listed as inhibitors | 12% of 420,000 active | AID 686979; further: potency means the concentration at half of the fitted maximal effect; nearly all actives have a fitted effect of over 55% in size
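Chicken DT40 Tdp1-/- cells complemented with human TDP1, 400 cells/well, exposed to compounds plus 20 nM camptothecin for at least 48 h at 37 C; viability read as ATP content by CellTiter-Glo luminescence.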
Giardia killer – kills Giardia lamblia; Giardia lamblia trophozoite viability; activity change, % at 7.66 µM, hits read low; 0.15% of 340,000 active; in the data active means activity change below about -80%; inconclusive means between about -30% and that limit;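 further: parasites exposed to compound for two days anaerobically before the ATP read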
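Giardia lamblia trophozoites (100 cells/well) were incubated with compounds for 48 h at 37 deg C under anaerobic conditions. Viability was read as ATP content by one-step luminescence after 15-30 min at room temperature.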
TDP1 inh – TDP1 (human) enzyme inhibition; Q9NUW8; recombinant TDP1, AlphaScreen DNA substrate cleavage; Potency, µM (top dose mostly 130 µM), for the others: at the top dose activity change, negative = inhibition, hits mostly inhibitors; 0.28% of 350,000 active; AID 485290; further: potency means the concentration at half of the fitted maximal effect; nearly all actives have a fitted effect of over 40% in size
Target sequence (Q9NUW8 whole entry, looked up): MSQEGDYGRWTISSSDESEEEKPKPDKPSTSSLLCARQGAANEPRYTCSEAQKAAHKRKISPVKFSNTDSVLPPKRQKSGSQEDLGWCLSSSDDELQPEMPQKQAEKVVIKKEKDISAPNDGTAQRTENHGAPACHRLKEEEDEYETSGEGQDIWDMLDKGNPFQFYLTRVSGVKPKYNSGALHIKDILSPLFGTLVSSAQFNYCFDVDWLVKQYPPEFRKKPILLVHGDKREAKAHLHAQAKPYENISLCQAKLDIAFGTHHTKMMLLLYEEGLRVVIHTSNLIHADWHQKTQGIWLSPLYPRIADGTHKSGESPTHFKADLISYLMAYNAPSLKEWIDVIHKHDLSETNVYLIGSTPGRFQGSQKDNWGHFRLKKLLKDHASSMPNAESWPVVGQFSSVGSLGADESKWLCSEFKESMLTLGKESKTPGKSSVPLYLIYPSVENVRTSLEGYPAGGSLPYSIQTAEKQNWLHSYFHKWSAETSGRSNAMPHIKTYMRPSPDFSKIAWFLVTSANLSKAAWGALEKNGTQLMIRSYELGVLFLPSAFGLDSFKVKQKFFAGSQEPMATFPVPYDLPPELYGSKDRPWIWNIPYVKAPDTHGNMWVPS
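Compounds were preincubated with Tdp1 (1 nM final) for 15 min at room temperature before substrate (15 nM final) started a 5 min reaction; beads (10 ug/ml final) were then added for 10 min before AlphaScreen detection.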
TDP1 cell noCPT – qHTS for Inhibitors of human tyrosyl-DNA phosphodiesterase 1 (TDP1): qHTS in cells in absence of CPT; AID 686978, 2013; 15% of 420,000 active; DT40 Tdp1-/- hTDP1 cells, no CPT, ATP luminescence, 48 h; Potency, µM (doses to about 46.2 µM), inactives show at the highest dose activity change, negative = growth inhibition, hits mostly inhibitors; further: potency means the concentration at half of the fitted maximal effect; nearly all actives have a fitted effect of over 55% in size
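Chicken DT40 Tdp1-/- cells stably complemented with human TDP1 were seeded at 400 cells/well with DMSO in place of 20 nM camptothecin. After compound pinning, cells grew at least 48 hr at 37 °C; viability read by CellTiter-Glo luminescence.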
Active calls of the source: *; u = inconclusive; x = no result shown; [ ] = dose if it differs, or a comment. Sampled rows, rich in hits. Any-hit rate of the full collection: about 19%. Unless noted, the call rests on the fitted dose curve; in most records, active means well fitted curve in the direction sought with a large enough effect; inconclusive means small, poorly fitted or top-dose-only effect, or another doubt; inactive means no such curve, though single readings can be large; an effect the other way counts as inactive or inconclusive. On the % scale 0 is the no-effect control and ±100 the full control effect.

SMILES	IL-1B inflam inh	ELG1 repair inh	DT40 TDP1 CPT	Giardia killer	TDP1 inh	TDP1 cell noCPT
Cc1cc(C(C)(C)C)cc(C)c1COC(=O)c1cccnc1	77	-25%	-12%	16	u	u
O=C1CC2(CCN(C(=O)COc3ccc(Cl)cc3)CC2)Oc2ccccc21	-55*	u	u	3	-9%[0.505 µM]	18µM*
O=C(Nc1ccc(Cl)cc1)Nc1ccc2c(c1)OCO2	-15	u	-27%	-4	5%	-14%
CC(C)CCN(C(=O)c1csnn1)C(C(=O)NC1CCCC1)c1ccc(F)cc1 (stereo not drawn)	-63*	-10%	-16%	-26	x	-29%
COc1ccc(Nc2nnc(-c3ccc(N4CCOCC4)c([N+](=O)[O-])c3)c3ccccc23)cc1	19	-8%	23µM*	-11	6%	23µM*
C#CCOc1c(Cl)cc(/C=C2/C(=O)ON=C2C)cc1OC	14	14%	u	4	x	u
Cn1c(N)c(C(=O)COC(=O)c2cc(C(F)(F)F)nc3ccccc23)c(=O)n(Cc2ccccc2)c1=O	11	0%	23µM*	-17	12%	u
CC(=O)NC(C)(c1ccccc1)c1nc(-c2cccc(F)c2)cs1 (stereo not drawn)	x	x	29µM*	x	x	u
COC(=O)c1ccc(Oc2nc(N3CCCCC3)nc(N3CCOCC3)n2)cc1	-55*	-4%	-23%	7	1%	-20%
COC(=O)c1ccc(NC(=O)Nc2cccc(F)c2)cc1	-92*	u	u	5	0%	u
CS(=O)(=O)N1CCN=C1SCc1ccc([N+](=O)[O-])cc1	0	-18%	12%	5	1%	6%
CCC1CCCCN1C(=S)NC(=O)c1cccc([N+](=O)[O-])c1 (stereo not drawn)	38	-15%	u	0	5%	u
Nc1nonc1-c1nc2ccccc2n1CC(=O)N1CCN(c2ccc(F)cc2)CC1	0	-25%	u	21	9%	13µM*
COc1cccc(-c2cnc3c(NC(C)=O)cc(-c4ccc(C(=O)N5CCOCC5)cc4)cn23)c1	u	x	21µM*	x	x	18µM*
Cc1c(C(=O)N(C)C)sc2c1c(=O)n(-c1ccc(Cl)c(Cl)c1)c(=O)n2CC(=O)N1CCCCC1C (stereo not drawn)	x	x	7%	x	6%	6%
CCOc1ccc(CN(C)C(C)C(=O)Nc2ccc([N+](=O)[O-])cc2Cl)cc1OC (stereo not drawn)	24	15µM*	16µM*	14	5%	u
COc1ccc(NC(=S)NC(NC(=O)CCl)C(Cl)(Cl)Cl)c([N+](=O)[O-])c1 (stereo not drawn)	-50*	u	u	5	x	u
COC(=O)C1=CN(Cc2ccc(F)cc2)C=C(C(=O)OC)C1c1cc(OC)c(OC)c(OC)c1	-18	10%	-5%	-18	x	1%
CN(C)S(=O)(=O)c1cccc(NC(=O)c2cnccn2)c1	x	8%	x	x	-8%	x
Cc1cn2c(=O)cc(COC(=O)c3ccc(NC(=O)c4ccccc4C)cc3)nc2s1	x	x	-3%	x	4%	-12%
CC1(C)NC(=O)N(CC(=O)N2CCN(S(=O)(=O)c3cc(Cl)ccc3Cl)CC2)C1=O	-6	22%	-1%	10	1%	-6%
Cc1cccc(CNC(=O)c2ccc3nc(Cc4ccccc4F)oc3c2)n1	-12	u	-5%	19	2%	u
COC(=O)[C@@H]1C[C@@H](NC(=O)c2cccc3c(C)c(C)[nH]c23)CN1Cc1cccc2ccccc12	x	x	5%[9.04 µM]	x	x	-24%
